Active and inactive are the calls of the source. How the calls were made is not given here.

As a reminder, the inhibition is the share of the control response that was lost under treatment.

The target in this assay is Pantothenate synthetase (Mycobacterium tuberculosis (strain ATCC 25618 / H37Rv)) (UniProt P9WIL5). In words: Coupled enzyme confirmation of inhibitors against recombinant Mtb PanC (AID 375).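 Further: 0% = full reaction with vehicle and 100% = no enzyme background.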 As to conditions: coupled enzyme assay; at 10 µM, stronger effect = higher value.
Sequence of Pantothenate synthetase (Mycobacterium tuberculosis (strain ATCC 25618 / H37Rv)) (P9WIL5 whole entry, looked up): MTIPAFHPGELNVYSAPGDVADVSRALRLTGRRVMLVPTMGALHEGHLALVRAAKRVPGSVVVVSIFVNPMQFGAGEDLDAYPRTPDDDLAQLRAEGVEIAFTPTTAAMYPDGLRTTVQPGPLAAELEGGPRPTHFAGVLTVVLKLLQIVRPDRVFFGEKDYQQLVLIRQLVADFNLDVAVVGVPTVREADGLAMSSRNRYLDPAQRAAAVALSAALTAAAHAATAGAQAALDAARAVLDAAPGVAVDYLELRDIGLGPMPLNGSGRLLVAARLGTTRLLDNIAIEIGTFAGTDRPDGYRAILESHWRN
Consider `Cc1ccc(C(=O)NC2CC3CCCC(C2)N3C(=O)NC2CCCCC2)cc1` (stereo not drawn), for which the inhibition is 8% (inactive).
With `COc1ccccc1-c1cc2nc(C)c(CCC(=O)NCc3ccco3)c(C)n2n1` the figure was 0% (inactive).
Then `Cn1c(=O)c(NC(=O)c2ccccc2)c2n(c1=S)CCCCC2`, with 0% (inactive).
As to `O=C(Nc1ccc(Cl)c(C(F)(F)F)c1)N1CCCC(O)C1` (stereo not drawn), the inhibition was 4% (inactive).
Then `CN(C)CC(C(=O)c1ccccc1)c1ccccc1` (stereo not drawn), with 4% (inactive).
In the case of `COc1ccccc1-c1nnc(SCC(=O)NC2CCCCC2)o1`, the inhibition is 0% (inactive).
Take `CC(=O)SCC(=O)N=c1sc2cc(F)ccc2n1C`: the inhibition is 0% (inactive).
With `Nc1ccc2cn[nH]c2c1` the figure was 0% (inactive); with `Nc1nonc1C(=O)NCCNCc1cc(Br)ccc1OCc1ccccc1F`, 0% (inactive); with `N#CCSCC(=O)Nc1ccc(F)cc1`, 0% (inactive).
With `COC(=O)C1=C(C)Nc2ncnn2C1c1ccc(C)o1` (stereo not drawn), the inhibition was 0% (inactive).
Then `Cc1ccc(SCc2[nH]nc3c2C(c2ccc(C)o2)C(C#N)=C(N)O3)cc1` (stereo not drawn), with 3% (inactive).
Turning to `COc1cc2c(C#N)c(N3CCOCC3)nc(N)c2c(N)n1`, the inhibition was 0% (inactive).
With `O=c1c(F)cn(C2CCCO2)c(=O)n1Cc1c(F)cccc1Cl` (stereo not drawn) the figure was 0% (inactive); with `CCOC(=O)c1c2n(c3ccc(O)cc13)CCCCC2`, 0% (inactive); with `Cc1cc2ccccc2n1CCNC(=O)C1CC1`, 1% (inactive).
With `CC(C)OC(=O)c1ccc(NC(=O)C2C3CC4OC(=O)C2C4C3)cc1` (stereo not drawn) the figure was 7% (inactive); with `O=c1c2ccccc2nc(SCc2nnc(-c3ccccc3Br)o2)n1-c1ccccc1`, 0% (inactive).
